# Source: ChEMBL document CHEMBL3988442, “University of Dundee, Small-Polar-MMV Screening Library” (2021)
# The whole screen tested about 53,000 compounds, of which about 900 (1.7%) showed an effect of 50% or more. The list comes from a sample in which strong results are over-represented; it also holds similar structures and randomly drawn compounds.
# System: Mycobacterium tuberculosis
# Assay: Cornell - Phenotypic assay to identify agents that inhibit growth of Mycobacterium tuberculosis
# Type: functional
# Parameters: scale not given: direction of the effect not stated beside the values
# Conditions: 10 mM as filed; unlikely as a test dose
row,Structure (SMILES),Percent Effect [%]
1,CC(=O)N1CCN(c2nc3c(cnn3C(C)(C)C)c(=O)[nH]2)CC1,26.42
2,CCCc1cc(C(=O)NCCC2=CCCCC2)[nH]n1,32.79
3,NC(=O)CN1CCC2(CC1)C[C@@H](O)[C@H](c1ccccc1)NC2=O,-49.18
4,Cc1nnc(CN(Cc2ccccc2Br)C2CC2)o1,42.91
5,COc1ccccc1CCNC(=O)C1CCC(Cn2cnnn2)CC1 (centres undefined),3.007
6,COc1cccc(-c2noc3c2CN(c2nc(C)ncc2C)CC3)c1,77.03
7,O=C(O)C(F)(F)F.O=C(c1ccccc1F)N1CCC2(CC1)CC(Oc1ccccn1)CO2 (centres undefined),20.39
8,Cc1ccc(Oc2cc(F)ccc2O[C@@H]2CCC[C@@H](N)[C@H]2O)cc1,30.66
9,COc1ccc(Cl)cc1S(=O)(=O)N(C)CC(=O)Nc1ccccc1,28.1
10,CCc1nc(NS(=O)(=O)c2cccc(F)c2C)no1,37.51
11,Cc1cccc(NC(=O)[C@@H]2CCCN2Cc2ccc(C#N)cc2F)n1,12.34
12,COc1ccccc1CNC(=O)C1=NN(c2ccc(C)cc2)C(=O)CN1,59.16
13,O=C(OCc1ccccc1)c1cccc(NC(=O)C2COCCO2)c1 (centres undefined),-2.465
14,C=C/C=c1\c(=C/C)oc2c(NCc3ccccc3)nc(C)nc12,70.49
15,Cc1ncc(CN(C)C)c(C2CCCN2c2ncccn2)n1 (centres undefined),3.651
16,O=C1C(Nc2nccn3cnnc23)CCN1c1cccc(Cl)c1 (centres undefined),-12
17,COc1cc(CC2CC(c3ccc4c(c3)OCO4)=NO2)cc2c1OCO2 (centres undefined),30.67
18,O=C(c1n[nH]c(=O)c2ccccc12)N1CCCCC1c1ccn[nH]1 (centres undefined),-33.63
19,C1CC(CN2C[C@H]3CC[C@@H]2CN(Cc2nnc(C4CC4)o2)C3)C1,14.78
20,CC1(C)OC(=O)N(CC(=O)N2CCC(c3ccccc3F)C2)C1=O (centres undefined),22.76

row,Structure (SMILES),Percent Effect [%]
1,O=C(NCCCn1ccnc1)N1CCN(c2cccs2)CC1,78.28
2,CCN(Cc1cccs1)S(=O)(=O)N(C)C(C)C,30.52
3,Cc1ccccc1N1CCN(c2cc(N(C)C)ncn2)C(C)C1 (centres undefined),75.02
4,COc1cccc2c3c(c(=O)n(C)c12)CCC(C)(C)O3,52.61
5,Cc1ccc(S(=O)(=O)Nc2ccc(-n3cccc3C(=O)O)c(C)c2)cc1,24.84
6,CCCN1CCN(Cc2cc3cc(OCC)ccc3[nH]c2=O)CC1,16.06
7,COc1cc(N2CCC3(CC2)CN(C)C(=O)CO3)ncn1,-14.83
8,CCn1cnnc1CNC(=O)c1cc(Cl)ccc1I,10.82
9,O=C(Cc1nc(-c2ccncc2)n[nH]1)N1CCOCC1,-3.393
10,Cc1ccc(-c2cc(CS(=O)(=O)NC3CCCNC3=O)on2)cc1 (centres undefined),-20.71
11,CC(C)c1ncc2c(n1)CN(Cc1nc(-c3cccs3)no1)CC2,53.42
12,CNc1cc(-c2cccc(CN)c2)c2cc[nH]c2n1,80.74
13,CCc1cc(C(=O)N2CCC3(CCCN(CC4CC4)C3=O)C2)cs1 (centres undefined),1.27
14,Cc1nn(C)c(Cl)c1CNCc1cccnc1N1CCCCC1.Cl,10.36
15,O=C1CC(c2ccsc2)c2sc(C(=O)O)c(-c3ccc(F)cc3)c2N1 (centres undefined),105.2
16,CCOc1c(Cl)cc(/C=C/c2ncc(C(=O)O)s2)cc1OC,33.38
17,O=C(NCC1CCOC1)c1csc(-c2ccc(Cl)cc2)n1 (centres undefined),25.26
18,N#Cc1ccc(C(=O)O)nc1/C=C/c1cccc(F)c1,2.587
19,COCCn1ccc(=O)c(OCC(=O)Nc2ccc(OC)cc2)c1C,53.75
20,O=C(O)C(F)(F)F.O=C(O)C(F)(F)F.O=C(O)c1c(-c2cccnc2)ncc2c1CCN(Cc1ccccn1)C2,-51.27

row,Structure (SMILES),Percent Effect [%]
1,COCc1nc2cc(NCc3ccc(CO)o3)ccc2o1,97.16
2,COc1ccc(C2CC(=O)Nc3nc(N4CCOCC4)sc32)c(OC)c1 (centres undefined),45.08
3,CCCNC(=O)C(C)n1nc(-c2ccc(C)o2)cc(N)c1=O (centres undefined),66.1
4,O=C1C(Sc2nnnn2C2CC2)CCN1c1ccccc1F (centres undefined),-21.88
5,Cc1nnc(NCc2ccc(Cl)cc2)o1,21.04
6,OCC1(Cc2ccc(Cl)cc2)CCN(Cc2ccccc2O)CC1,19.16
7,Cc1cc(C2CCCN(C(=O)COc3ccc(F)cc3)C2)n[nH]1 (centres undefined),21.79
8,CCCc1cc(=O)n(CC(=O)NC(C)C)c(-n2nc(C)cc2C)n1,19.53
9,CNC(=O)[C@H]1C[C@@H]2CN(C(=O)c3ccc(C)o3)C[C@@H]2N1S(C)(=O)=O,18.79
10,CCOc1ccccc1-c1cc(N)[nH]n1.Cl,108.1
11,Cc1ncc(-c2ccccn2)c(CCNC(=O)C2CCCC2)n1,-18.28
12,COCCc1noc(C2CCN(C(=O)Nc3cccs3)CC2)n1,17.42
13,O=C(NCCc1ccc(Cl)s1)N1CCS(=O)(=O)CC1,3.625
14,COCCC(=O)N(CCC#N)c1ccc2c(c1)OCCO2,0.8387
15,CN(Cc1ccc(CCC(C)(C)O)cc1)CC1(CO)CC1,3.977
16,CCCC(NC(=O)c1cscc1C)c1nnn[nH]1 (centres undefined),-31.84
17,O=C(c1cc(F)ccc1O)N1CCN(C2CCOCC2)CC1,23.2
18,CCCc1nc(C)c(C(=O)NCCN2CCN(CC)CC2)s1,13.14
19,CCc1noc(C(C)N2CCc3c(ncn3C3CC3)C2)n1 (centres undefined),-20.08
